Data: ChEMBL document CHEMBL1961873, “Compounds: GSK PKIS; Assays: Nanosyn kinase panel” (2012)
Where “and” joins values, the source holds several entries; their conditions need not be identical. Identical values can stand only once.

molecular target: Proto-oncogene tyrosine-protein kinase receptor Ret (Homo sapiens) (UniProt P07949); settings: at 0.1 µM
Sequence (P07949 whole entry): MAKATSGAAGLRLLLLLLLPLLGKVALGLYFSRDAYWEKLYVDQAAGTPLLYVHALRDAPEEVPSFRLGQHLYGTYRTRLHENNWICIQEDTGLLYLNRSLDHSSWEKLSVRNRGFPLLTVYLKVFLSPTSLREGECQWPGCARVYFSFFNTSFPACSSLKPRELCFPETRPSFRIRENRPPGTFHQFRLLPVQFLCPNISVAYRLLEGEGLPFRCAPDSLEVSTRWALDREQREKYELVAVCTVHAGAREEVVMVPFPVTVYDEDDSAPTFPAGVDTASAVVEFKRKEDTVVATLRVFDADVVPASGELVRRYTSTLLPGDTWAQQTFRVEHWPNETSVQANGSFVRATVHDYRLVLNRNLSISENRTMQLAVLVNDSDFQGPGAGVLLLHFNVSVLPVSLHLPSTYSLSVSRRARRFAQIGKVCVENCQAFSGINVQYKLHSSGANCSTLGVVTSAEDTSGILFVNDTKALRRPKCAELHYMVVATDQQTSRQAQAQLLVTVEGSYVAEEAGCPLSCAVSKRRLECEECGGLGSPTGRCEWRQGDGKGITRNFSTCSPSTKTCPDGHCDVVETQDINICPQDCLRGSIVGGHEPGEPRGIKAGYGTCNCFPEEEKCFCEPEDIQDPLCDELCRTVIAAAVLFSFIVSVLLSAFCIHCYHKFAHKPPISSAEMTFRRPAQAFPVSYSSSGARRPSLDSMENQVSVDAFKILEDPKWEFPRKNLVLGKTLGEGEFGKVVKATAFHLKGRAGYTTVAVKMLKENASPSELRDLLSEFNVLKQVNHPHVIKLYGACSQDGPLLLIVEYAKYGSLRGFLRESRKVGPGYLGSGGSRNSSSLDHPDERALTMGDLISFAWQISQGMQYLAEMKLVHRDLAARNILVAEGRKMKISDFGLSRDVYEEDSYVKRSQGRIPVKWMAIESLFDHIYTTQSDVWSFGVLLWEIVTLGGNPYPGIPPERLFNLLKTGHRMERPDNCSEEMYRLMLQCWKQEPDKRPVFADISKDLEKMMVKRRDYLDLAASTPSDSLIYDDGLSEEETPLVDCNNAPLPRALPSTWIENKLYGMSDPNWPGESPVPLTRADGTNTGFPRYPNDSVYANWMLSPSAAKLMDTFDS

SMILES	inhibition
Cc1nnc(-c2cccc(-c3ccc(C(=O)NCC4CC4)cc3)c2)o1	4.13%
N#Cc1ccc2c(-c3ccnc(NC4CC4)n3)c(-c3ccc(F)cc3)nn2c1	5.41%
O=C(O[C@H]1CN[C@H](C#Cc2cc3ncnc(Nc4ccc(OCc5cccc(F)c5)c(Cl)c4)c3s2)C1)N1CCOCC1	2%
COc1c(C(N)=O)cc(-c2ccc(Cl)cc2)cc1-c1ccc(S(N)(=O)=O)cc1	2.82%
Cc1ccc(-c2cc3c(NC(=O)C4CC4)ncnc3o2)cc1	8.44%
COc1cccc(Nc2nccc(-c3cnn4ncccc34)n2)c1	1.21%
NS(=O)(=O)c1cccc(N/C=C2\C(=O)Nc3ccccc32)c1	7.9%
c1ccc(-c2n[nH]cc2-c2ccnc(-c3ccc(OCCn4ccnc4)cc3)c2)nc1	2%
CS(=O)(=O)Nc1ccc(-c2ccc3c(NC(=O)C4CC4)n[nH]c3c2)cc1	3.92%
CCOc1ccc2c(-c3ccnc(Nc4cc(OC)cc(C(F)(F)F)c4)n3)cnn2n1	2.73%
COC(=O)Nc1nc2cc(Oc3ccc(NC(=O)Nc4ccccc4)cc3)ccc2[nH]1	11.1%
CCS(=O)(=O)c1ccc(OC)c(Nc2ncc(-c3cccc(F)c3)o2)c1	13.5%
CC(C)c1ccc(-c2cc(-c3c[nH]nc3-c3ccccn3)ccn2)cc1	2.14%
CN1CCN(Cc2ccc(-c3cc4ncnc(Nc5ccc(OCc6cccc(F)c6)c(Cl)c5)c4s3)o2)CC1	6.83% and 5.69%
NS(=O)(=O)c1ccc(N/N=C2\C(=O)Nc3cccc(CCc4ccncc4)c32)cc1	21.6%
Cc1cc(O)cc(C)c1/C=C/c1cncc(C(N)=O)c1	3.99%

SMILES	inhibition
O=C1Nc2ccccc2/C1=C1\CCc2cc(O)ccc21	23%
Nc1nccc(-c2c(-c3ccc(F)cc3)ncn2C2CCNCC2)n1	-0.37% and 2.86%
COc1cc(N2CCN(C(C)C)CC2)ccc1Nc1nc(Nc2cccc(F)c2C(=O)O)c2cc[nH]c2n1	4.88%
CN(c1ccc(NC(=O)NCCN2CCOCC2)cc1)c1ccnc(Nc2ccc(CS(C)(=O)=O)cc2)n1	16.5%
N#Cc1cccc(Nc2ncc(-c3ccccc3)o2)c1	2.14%
O=C(O[C@H]1CN[C@H](C#Cc2cc3ncnc(Nc4ccc5c(cnn5Cc5ccccc5)c4)c3s2)C1)N1CCOCC1	2.44%
CNC(=O)c1sc(-n2cnc3cc(OC)c(OC)cc32)cc1OCc1ccccc1C(F)(F)F	1.78%
c1cnn2ncc(-c3ccnc(NCCCN4CCOCC4)n3)c2c1	4.78%
COc1ccccc1-c1cc(/C=C2\C(=O)Nc3ncc(Br)cc32)cc(Br)c1O	2.23%
CS(=O)(=O)CCNCc1ccc(-c2ccc3ncnc(Nc4ccc(OCc5ccccc5)cc4)c3c2)o1	2.99%
Fc1ccc(Nc2nccc(-c3c(-c4ccc(C(F)(F)F)cc4)nn4ncccc34)n2)cc1F	4%
NC(=O)c1ccc2c(-c3ccnc(NCCCO)n3)c(-c3ccc(F)cc3)nn2c1	5.55%
COC(=O)Nc1nc2ccc(Oc3ccc(NC(=O)Nc4cc(C(F)(F)F)ccc4F)cc3)cc2s1	86.7%
CS(=O)(=O)CCNCc1ccoc1-c1ccc2ncnc(Nc3ccc(OCc4ccccc4)cc3)c2c1	3.73%
COc1cccc(-n2ncc3c(N/N=C/c4ccc(C(=O)NCCN(C)C)cc4)ncnc32)c1	22.4%

molecular target: Proto-oncogene tyrosine-protein kinase receptor Ret (Homo sapiens) (UniProt P07949); settings: at 1 µM

SMILES	inhibition
Cc1nnc(-c2cccc(-c3ccc(C(=O)NCC4CC4)cc3)c2)o1	7.32%
N#Cc1ccc2c(-c3ccnc(NC4CC4)n3)c(-c3ccc(F)cc3)nn2c1	8.1%
O=C(O[C@H]1CN[C@H](C#Cc2cc3ncnc(Nc4ccc(OCc5cccc(F)c5)c(Cl)c4)c3s2)C1)N1CCOCC1	10.6%
COc1c(C(N)=O)cc(-c2ccc(Cl)cc2)cc1-c1ccc(S(N)(=O)=O)cc1	4.87%
Cc1ccc(-c2cc3c(NC(=O)C4CC4)ncnc3o2)cc1	27.6%
COc1cccc(Nc2nccc(-c3cnn4ncccc34)n2)c1	17.1%
NS(=O)(=O)c1cccc(N/C=C2\C(=O)Nc3ccccc32)c1	30.6%
c1ccc(-c2n[nH]cc2-c2ccnc(-c3ccc(OCCn4ccnc4)cc3)c2)nc1	9.49%
CS(=O)(=O)Nc1ccc(-c2ccc3c(NC(=O)C4CC4)n[nH]c3c2)cc1	6.93%
CCOc1ccc2c(-c3ccnc(Nc4cc(OC)cc(C(F)(F)F)c4)n3)cnn2n1	13.2%
COC(=O)Nc1nc2cc(Oc3ccc(NC(=O)Nc4ccccc4)cc3)ccc2[nH]1	26.6%
CCS(=O)(=O)c1ccc(OC)c(Nc2ncc(-c3cccc(F)c3)o2)c1	56.6%
CC(C)c1ccc(-c2cc(-c3c[nH]nc3-c3ccccn3)ccn2)cc1	5.62%
CN1CCN(Cc2ccc(-c3cc4ncnc(Nc5ccc(OCc6cccc(F)c6)c(Cl)c5)c4s3)o2)CC1	13.4% and 14.8%
NS(=O)(=O)c1ccc(N/N=C2\C(=O)Nc3cccc(CCc4ccncc4)c32)cc1	43.4%
Cc1cc(O)cc(C)c1/C=C/c1cncc(C(N)=O)c1	8.88%

SMILES	inhibition
O=C1Nc2ccccc2/C1=C1\CCc2cc(O)ccc21	66.3%
Nc1nccc(-c2c(-c3ccc(F)cc3)ncn2C2CCNCC2)n1	14.1% and 4.3%
COc1cc(N2CCN(C(C)C)CC2)ccc1Nc1nc(Nc2cccc(F)c2C(=O)O)c2cc[nH]c2n1	5.6%
CN(c1ccc(NC(=O)NCCN2CCOCC2)cc1)c1ccnc(Nc2ccc(CS(C)(=O)=O)cc2)n1	58.5%
N#Cc1cccc(Nc2ncc(-c3ccccc3)o2)c1	3.79%
O=C(O[C@H]1CN[C@H](C#Cc2cc3ncnc(Nc4ccc5c(cnn5Cc5ccccc5)c4)c3s2)C1)N1CCOCC1	4.66%
CNC(=O)c1sc(-n2cnc3cc(OC)c(OC)cc32)cc1OCc1ccccc1C(F)(F)F	9.67%
c1cnn2ncc(-c3ccnc(NCCCN4CCOCC4)n3)c2c1	0.87%
COc1ccccc1-c1cc(/C=C2\C(=O)Nc3ncc(Br)cc32)cc(Br)c1O	11.1%
CS(=O)(=O)CCNCc1ccc(-c2ccc3ncnc(Nc4ccc(OCc5ccccc5)cc4)c3c2)o1	9.8%
Fc1ccc(Nc2nccc(-c3c(-c4ccc(C(F)(F)F)cc4)nn4ncccc34)n2)cc1F	6.84%
NC(=O)c1ccc2c(-c3ccnc(NCCCO)n3)c(-c3ccc(F)cc3)nn2c1	16.6%
COC(=O)Nc1nc2ccc(Oc3ccc(NC(=O)Nc4cc(C(F)(F)F)ccc4F)cc3)cc2s1	88.4%
CS(=O)(=O)CCNCc1ccoc1-c1ccc2ncnc(Nc3ccc(OCc4ccccc4)cc3)c2c1	0.18%
COc1cccc(-n2ncc3c(N/N=C/c4ccc(C(=O)NCCN(C)C)cc4)ncnc32)c1	66.9%
